# PubChem BioAssay (NCI)
# The panel holds about 79,000 compounds, 15% with a hit somewhere; the sample as a whole holds those more often. Active and inactive are the calls of the source. Rule as the data show it: active = growth inhibition above about 70%; inactive = the rest. Where a SMILES comes first, the peptide text is derived from it. [ ]: non-standard residue; d: D form. ξ: configuration not given here. ξP = O=C(O)C1CCCN1
# Assay: NCI Yeast Anticancer Drug Screen. Data for the rad50 strain (AID 155);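 also: 0% = growth of vehicle-only cultures of the same strain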
# Conditions: S. cerevisiae rad50 strain growth inhibition; at 50.0 µM; active compounds read high
# Protocol: Growth inhibition of yeast strains with defined genetic alterations is measured as a screen for potential anti-cancer activity. Selected strains with alterations in DNA damage repair or cell cycle control were exposed to compounds and growth inhibition was measured relative to vehicle treated controls. The strain used in this assay is rad50
row,Compound,growth inhibition
1,C=C=CON1CCCCC1,-16% (inactive)
2,O=[N+]([O-])c1cccnc1Oc1cccc(C(F)(F)F)c1,-16.8% (inactive)
3,N#CC(NCc1ccccc1)C(O)c1ccccc1 (stereo not given),17.8% (inactive)
4,c1ccc(C(c2cccc3c2ccc2ccccc23)C(c2ccccc2)c2cccc3c2ccc2ccccc23)cc1 (stereo not given),4.75% (inactive)
5,Nc1cc(Cl)cc(S(=O)(=O)O)c1O,1.9% (inactive)
6,CCCN/C=C1\CC(=O)N(C)C1=O,5.15% (inactive)
7,S=c1[nH]nc(COc2cccc3cccnc23)n1-c1ccccc1,12.5% (inactive)
8,NCC(=O)N1CCCC1C(=O)NCC(=O)NCC(=O)O (stereo not given) (H-G[ξP]GG-OH),11.6% (inactive)
9,CCOC(=O)c1ccc[n+]([O-])c1,-2.35% (inactive)
10,O=C1O/C(=C(\Br)c2ccccc2)c2ccccc21,52.9% (inactive)
11,COc1cc2c(c(OC)c1OC)C(=O)[C@H]1OC(=O)N[C@@H]21,8% (inactive)
12,CN(CC(=O)O)Cc1oc(CO)cc(=O)c1O,-9.45% (inactive)
13,O=C1NC(=O)c2ccccc2/C1=C/c1ccc2c(c1)OCO2,-16.6% (inactive)
14,CCCC(SCC(=O)O)SCC(=O)O,14.4% (inactive)
15,Cc1nn(-c2ccc(Cl)cc2)c2c1c(=O)[nH]c1ccccc12,6% (inactive)
16,Nc1nc(=O)n(C2OC(CO)C(O)C2O)cc1F (stereo not given),10.8% (inactive)
17,OCCOc1c(Cl)c(C(Cl)(Cl)Cl)nc2ccccc12,84.2% (active)
18,CC(C)(C)CC(C)(C)NCc1ccc(Cl)cc1,78.6% (active)
19,O=C(COc1c(Cl)c(Cl)c(Cl)c(Cl)c1Cl)Nc1cccc(Cl)c1,18.9% (inactive)
20,CC(=O)C1=C(C)C2CC3(C)CC(C2(C)C1)C3(C)C (stereo not given),8.45% (inactive)

row,Compound,growth inhibition
1,COC1=CC(=O)C(C)=CC1=O,-2.1% (inactive)
2,CC1=Nc2nc3ccccc3n2C(C)(C)C1,14.6% (inactive)
3,CCO[Si](OCC)(OCC)c1ccccc1,-28.7% (inactive)
4,CNC1C(CO)OC(OC)C1O (stereo not given),10.8% (inactive)
5,CN(C)Cc1onc(-c2c(Cl)cccc2Cl)c1C(=O)O,1.3% (inactive)
6,O=c1sc2ccccc2n1CCN(CCn1c(=O)sc2ccccc21)c1ccccc1,39.7% (inactive)
7,O=C(O)CCc1cccc2c(=O)cc(-c3ccccc3)oc12,-10.3% (inactive)
8,COC1O[C@H]2CCN(C(=O)OCc3ccccc3)[C@H]2[C@H]1OCc1ccccc1 (stereo not given in full),19.8% (inactive)
9,N#CCc1csc(-c2ccccc2)n1,26.6% (inactive)
10,C=CCN(CC=C)C(=O)C(=C)C,3.3% (inactive)
11,CCOCC(=O)N[C@H]1CCc2cc(OC)c(OC)c(OC)c2-c2ccc(SC)c(=O)cc21,10.7% (inactive)
12,C(=C1c2c(ccc3ccccc23)Oc2ccc3ccccc3c21)c1ccccc1,14.3% (inactive)
13,CCCCCCCCCCCCCCCCCCNC(=S)N(C)C,18.8% (inactive)
14,OCc1c(CO)c(-c2ccc(Cl)cc2)n2c1CCC2,29.4% (inactive)
15,Cn1c(=O)c2c(nc(Cc3ccccc3)n2CC(=O)O)n(C)c1=O,0.3% (inactive)
16,O=C1OC(=O)C2C3C=CC(C4C=C(C5CC5)C43)C12 (stereo not given),9.8% (inactive)
17,Cc1nnsc1-c1nc2ccccc2[nH]1,22.2% (inactive)
18,CC1(c2ccccc2)OCCS1 (stereo not given),40.7% (inactive)
19,CCC1(C)C(=O)C(C)(CC)C1=O (stereo not given),23.6% (inactive)
20,CC1(C)[C@@H]2C[C@H]1C(Cc1cccc(C[C@H]3c4cc(-c5ccccn5)ncc4[C@H]4C[C@@H]3C4(C)C)c1)c1cc(-c3ccccn3)ncc12 (stereo not given in full),-2.2% (inactive)
